As to `COc1cc2ncnc(Nc3cccc(Cl)c3F)c2cc1O[C@H]1CC[C@H]([C@@H]2NCCNC2=O)CC1` [BI00133844], the Kinases covered entry with HCK is on record as “HCK”.

Regarding `COc1ccc2c(-c3ccnc(Nc4cccc(OC(F)(F)F)c4)n3)cnn2n1` [GW810372X], the Kinases covered result in the assay on HIPK1 is “HIPK1”.

For `CCOc1ccc2c(-c3ccnc(Nc4cccc(C(F)(F)F)c4)n3)cnn2n1` [GW811761X], the results for the Kinases covered entry in the assay on HIPK2 and in the assay with HIPK3 were “HIPK2” and “HIPK3”, respectively.

For the compound `COC[C@@H](C)N[C@H]1CC[C@H](Nc2cc(-c3cccc(NCC4(C#N)CCOCC4)n3)c(Cl)cn2)CC1` [NVP-2], in the assay with HIPK4, the Kinases covered result is on record as “HIPK4”.

Regarding `CCCc1cc(N2CCCN(C)CC2)nc2sc3c(N)ncnc3c12` [BI00604564], the Kinases covered entry in the assay on Haspin is “Haspin”.

On to `Cc1cc(NC(=O)c2cccc(NC(=O)/C=C/CN(C)C)c2)ccc1Nc1nccc(-c2cccnc2)n1` [JNK-IN-7], for which the Kinases covered result in the assay on ICK is given as “ICK”.

For the compound `CCC(NN(C)C)=C1C(=O)Nc2ccc(C(C)=O)cc21` [BI00036838], the Kinases covered result in the assay on ICK was “ICK”.

As for `c1ccc(-c2cc3ccncc3cc2OC2CCNCC2)cc1` [GSK1122999], in the assay on IKBKB, the Kinases covered result is “IKBKB”.
